This note sets out measurements from PubChem BioAssay (EPA / NIEHS).

Experiment [1] in a line: ATG_E_Box_CIS: Attagene CIS-FACTORIAL HepG2 Assay for human Enhancer Box (E-box) (AID 2282936). The conditions noted are these: HepG2 E-box cis-reporter transcription, actives raise or lower the signal. A digest of the protocol: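 Transiently transfected HepG2, endogenous TF-driven reporters, 24 h dosing. Readout: RT-PCR plus capillary electrophoresis of fluorescent reporter fragments. Gain or loss of signal fitted bidirectionally against DMSO baseline.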

The nature of experiment [2]: ATG_M_61_CIS: Attagene CIS-FACTORIAL HepG2 Assay for M61 Transcription Factor (Internal Marker) (AID 2282937). The conditions noted are these: HepG2 Attagene CIS-FACTORIAL M61 internal marker reporter; actives raise or lower the signal. A digest of the protocol:
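Endogenous transcription factor activity in HepG2 is read through transiently transfected cis-element reporter units. After 24 h dosing, RNA undergoes reverse transcription, PCR and primer extension with 6-FAM before capillary electrophoresis; DMSO-referenced bidirectional fit.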

The nature of experiment [3]: ATG_EGR_CIS: Attagene CIS-FACTORIAL HepG2 Assay for human Early Growth Response 1 (EGR1) (AID 2282938). The conditions noted are these: HepG2 Attagene CIS-FACTORIAL EGR reporter mRNA; actives raise or lower the signal. The method in brief:
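Activity is taken as induction or loss of reporter mRNA versus DMSO, fitted bidirectionally. Transcripts from cis-regulated reporter units in transiently transfected HepG2 were measured after 24 h by RT-PCR with capillary electrophoresis.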

Experiment [4] is described as follows: ATG_ERE_CIS: Attagene CIS-FACTORIAL HepG2 Assay for Estrogen Response Element (ERE) (AID 2282940). The conditions noted are these: HepG2 ERE cis-reporter, Attagene RNA transcript; actives raise or lower the signal. The method in brief: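 After 24 h compound treatment, RNA from transfected HepG2 cells was reverse-transcribed, reporter cDNA PCR-amplified, FAM-labelled, HpaI-cut and resolved by capillary electrophoresis. ERE-driven cis reporter transcripts reflect endogenous factors; gain or loss scored against DMSO.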

Experiment [5] can be described thus: ATG_Ets_CIS: Attagene CIS-FACTORIAL HepG2 Assay for human Erythroblast Transformation Specific (ETS) (AID 2282941). The conditions noted are these: HepG2 ETS cis-reporter transcription, actives raise or lower the signal. A digest of the protocol: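 Multiplexed reporter transcript profiling: HepG2, 24 h treatment, total RNA to cDNA, PCR, 6-FAM labelling, HpaI cut, capillary electrophoresis. Gain- or loss-of-signal fitted against DMSO.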

The target in experiment [6] is Hepatocyte nuclear factor 3-beta (Homo sapiens) (UniProt Q9Y261). In words: ATG_FoxA2_CIS: Attagene CIS-FACTORIAL HepG2 Assay for human Forkhead box A2 (FOXA2) (AID 2282942). The conditions noted are these: HepG2 cis-reporter transcription factor activity, 24 h; actives raise or lower the signal. A digest of the protocol:
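Reporter transcript induction is measured by fluorescence after capillary electrophoresis of RT-PCR products from HepG2 cells exposed 24 h. Cis-regulated reporter units report endogenous factor activity; curves fitted both directions against DMSO.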

The nature of experiment [7]: ATG_GATA_CIS: Attagene CIS-FACTORIAL HepG2 Assay for human GATA Binding Protein (AID 2282944). The conditions noted are these: HepG2 GATA cis-element reporter, Attagene multiplex mRNA; actives raise or lower the signal. The method in brief:
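Reporter transcripts from a GATA cis-regulated unit, among multiplexed reporters in transfected HepG2 cells, were measured by RT-PCR with capillary electrophoresis after 24 h dosing. Induction or loss scored relative to DMSO.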

Experiment [8] is described as follows: ATG_GLI_CIS: Attagene CIS-FACTORIAL HepG2 Assay for human Zinc Finger Protein GLI1 (AID 2282945). The conditions noted are these: HepG2, Attagene cis-factorial reporter mRNA, GLI element; actives raise or lower the signal. The method in brief: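 Transiently transfected HepG2 cells report endogenous transcription factor activity via cis-element-driven reporter units. After 24 h compound exposure, reporter mRNA was measured by RT-PCR with capillary electrophoresis; bidirectional fitting against DMSO baseline.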

Experiment [9] deals with Bile acid receptor (Homo sapiens) (UniProt Q96RI1). Briefly: ATG_IR1_CIS: Attagene CIS-FACTORIAL HepG2 Assay for human Nuclear Receptor Subfamily 1 Group H Member 4 (NR1H4), IR1 submotif (AID 2282946). The conditions noted are these: IR1 reporter transcription, actives raise or lower the signal. The method in brief: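 Fluorescence of capillary-separated, HpaI-digested RT-PCR reporter products gave IR1-element mRNA induction in HepG2 cells 24 h after dosing. Endogenous transcription factors drove the cis-regulated reporters; activity was fitted bidirectionally against DMSO.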
Sequence of Bile acid receptor (Homo sapiens) (Q96RI1 whole entry, looked up): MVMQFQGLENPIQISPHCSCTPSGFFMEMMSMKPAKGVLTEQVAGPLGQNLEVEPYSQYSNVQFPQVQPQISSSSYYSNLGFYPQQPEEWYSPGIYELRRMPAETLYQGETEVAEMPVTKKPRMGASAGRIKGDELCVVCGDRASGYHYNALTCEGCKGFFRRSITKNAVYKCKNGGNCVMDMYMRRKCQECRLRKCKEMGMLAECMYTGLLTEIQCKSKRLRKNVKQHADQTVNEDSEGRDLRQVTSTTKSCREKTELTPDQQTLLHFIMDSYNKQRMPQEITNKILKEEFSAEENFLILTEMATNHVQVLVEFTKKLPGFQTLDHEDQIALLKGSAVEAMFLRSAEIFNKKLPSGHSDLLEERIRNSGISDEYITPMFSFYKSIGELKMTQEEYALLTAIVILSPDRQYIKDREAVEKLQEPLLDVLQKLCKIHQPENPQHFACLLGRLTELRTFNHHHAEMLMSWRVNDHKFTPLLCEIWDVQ

Experiment [10] in a line: ATG_GRE_CIS: Attagene CIS-FACTORIAL HepG2 Assay for human Glucocorticoid Response Elements (GRE) (AID 2282947). The conditions noted are these: HepG2 GRE cis-reporter, Attagene multiplex mRNA; actives raise or lower the signal. The method in brief: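 Read-out: fluorescent reporter-transcript fragments separated by capillary electrophoresis after RT-PCR. Transiently transfected HepG2 cells carrying cis-element-driven reporter units were dosed for 24 h; gain or loss of signal fitted against DMSO control.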

A short description of experiment [11]: ATG_ISRE_CIS: Attagene CIS-FACTORIAL HepG2 Assay for human Interferon Regulatory Factor 1 (IRF1) binding to an Interferon-Stimulated Response Element (ISRE) (AID 2282948). The conditions noted are these: HepG2 ISRE cis-reporter (Attagene), mRNA transcription readout; actives raise or lower the signal. A digest of the protocol: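 Signal reflects induction or loss of ISRE-linked reporter mRNA in transiently transfected HepG2 cells after a 24 h treatment, detected by fluorescent RT-PCR fragments on capillary electrophoresis and normalised to DMSO.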

Experiment [12] is described as follows: ATG_M_32_CIS: Attagene CIS-FACTORIAL HepG2 Assay for M32 Transcription Factor (Internal Marker) (AID 2282949).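 Further: background control marker of the multiplexed CIS panel rather than a real target.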 The conditions noted are these: HepG2 Attagene cis-factorial M32 reporter, mRNA; actives raise or lower the signal. The method in brief: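 Transient MRTU transfection of HepG2; 24 h compound treatment; TriZol RNA, oligo(dT) RT, reporter PCR, 6-FAM primer extension, HpaI cut, CE. Gain/loss of signal vs DMSO.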

A short description of experiment [13]: ATG_M_06_CIS: Attagene CIS-FACTORIAL HepG2 Assay for M06 Transcription Factor (Internal Marker) (AID 2282950). The conditions noted are these: HepG2 Attagene CIS-FACTORIAL M06 internal marker reporter; actives raise or lower the signal. The method in brief:
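Serves as a background control readout. Transfected HepG2 exposed to compounds for 24 h, then reporter transcripts quantified by fluorescent RT-PCR and capillary electrophoresis. Both directions fitted against DMSO baseline.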

The target of experiment [14] is Hypoxia-inducible factor 1-alpha (Homo sapiens) (UniProt Q16665). Briefly: ATG_HIF1a_CIS: Attagene CIS-FACTORIAL HepG2 Assay for human Hypoxia Inducible Factor 1 (HIF1A) (AID 2282951). The conditions noted are these: HepG2 Attagene cis-factorial HIF1a reporter transcription; actives raise or lower the signal. The method in brief:
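Fluorescence intensity of capillary-separated, 6-FAM-labelled reporter amplicons gives mRNA induction in HepG2 cells carrying transfected cis-promoter reporter units; cells exposed 24 h, responses fitted up or down from DMSO.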

Experiment [15] has as its target Hepatocyte nuclear factor 6 (Homo sapiens) (UniProt Q9UBC0). Briefly: ATG_HNF6_CIS: Attagene CIS-FACTORIAL HepG2 Assay for human Hepatocyte Nuclear Factor 6 (HNF6) (AID 2282952). The conditions noted are these: HepG2 Attagene cis-factorial HNF6 reporter transcription; actives raise or lower the signal. The method in brief:
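Activity values derive from bidirectional fitting against DMSO of reporter mRNA levels, measured by capillary electrophoresis of labelled RT-PCR products from HepG2 cells exposed 24 h.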

Experiment [16] addresses Heat shock factor protein 1 (Homo sapiens) (UniProt Q00613). In words: ATG_HSE_CIS: Attagene CIS-FACTORIAL HepG2 Assay for human Heat Shock Transcription Factor 1 (HSE) (AID 2282953). The conditions noted are these: HepG2 HSE cis-reporter, Attagene RNA transcription; actives raise or lower the signal. A digest of the protocol:
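Endogenous transcription factor activity in transiently transfected HepG2, read as reporter mRNA by RT-PCR with fluorescent capillary electrophoresis after 24 h. Gain or loss of signal fitted versus DMSO baseline.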

Experiment [17] in a line: ATG_MRE_CIS: Attagene CIS-FACTORIAL HepG2 Assay for human Metal Responsive Element (MRE) (AID 2282954). The conditions noted are these: HepG2 MRE cis-reporter transcription, Attagene multiplex; actives raise or lower the signal. A digest of the protocol:
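RT-PCR/capillary electrophoresis readout of reporter mRNA, 24 h post-dosing, in HepG2 cells transfected with multiplexed cis-regulated reporter constructs. Gain or loss of signal fitted bidirectionally against DMSO baseline.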

Experiment [18] is described as follows: ATG_M_19_CIS: Attagene CIS-FACTORIAL HepG2 Assay for M19 Transcription Factor (Internal Marker) (AID 2282939). The conditions noted are these: HepG2 Attagene CIS-FACTORIAL M19 internal marker reporter; actives raise or lower the signal. A digest of the protocol: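 Internal marker readout, fitted in both directions against DMSO, from HepG2 cells carrying transfected cis-element reporter constructs; RT-PCR and capillary electrophoresis of reporter mRNA after 24 h exposure.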

Experiment [19] is described as follows: ATG_FoxO_CIS: Attagene CIS-FACTORIAL HepG2 Assay for human Forkhead box O (FoxO) (AID 2282943). The conditions noted are these: HepG2 Attagene cis-reporter, FoxO element, mRNA; actives raise or lower the signal. A digest of the protocol: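 HepG2 cells transiently transfected with cis-element-driven reporter units report endogenous FoxO activity. After 24 h chemical exposure, reporter mRNA quantified by RT-PCR, fluorescent labeling, HpaI digestion and capillary electrophoresis; bidirectional fit versus DMSO.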

SMILES strings stand for the structures. Calls of active or inactive are those of the source. How the source made its calls: active means hit-call score of the fitted dose curve at least 0.9, where 1 is the maximum; inactive means score below 0.9.

Sequence of Hepatocyte nuclear factor 6 (Homo sapiens) (Q9UBC0 whole entry, looked up): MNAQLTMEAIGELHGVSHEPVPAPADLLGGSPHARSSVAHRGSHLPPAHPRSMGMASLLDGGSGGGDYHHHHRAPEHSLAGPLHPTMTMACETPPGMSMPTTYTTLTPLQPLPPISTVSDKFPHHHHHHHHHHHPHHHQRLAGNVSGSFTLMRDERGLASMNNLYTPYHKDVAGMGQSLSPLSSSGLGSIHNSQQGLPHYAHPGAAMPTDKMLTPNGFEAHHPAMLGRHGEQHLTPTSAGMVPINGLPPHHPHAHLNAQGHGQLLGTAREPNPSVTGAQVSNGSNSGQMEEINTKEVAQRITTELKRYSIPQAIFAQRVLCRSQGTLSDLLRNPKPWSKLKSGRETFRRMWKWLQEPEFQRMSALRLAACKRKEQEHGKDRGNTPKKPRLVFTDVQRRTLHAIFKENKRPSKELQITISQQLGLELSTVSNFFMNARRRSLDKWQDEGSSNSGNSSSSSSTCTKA
Sequence of Hepatocyte nuclear factor 3-beta (Homo sapiens) (Q9Y261 whole entry, looked up): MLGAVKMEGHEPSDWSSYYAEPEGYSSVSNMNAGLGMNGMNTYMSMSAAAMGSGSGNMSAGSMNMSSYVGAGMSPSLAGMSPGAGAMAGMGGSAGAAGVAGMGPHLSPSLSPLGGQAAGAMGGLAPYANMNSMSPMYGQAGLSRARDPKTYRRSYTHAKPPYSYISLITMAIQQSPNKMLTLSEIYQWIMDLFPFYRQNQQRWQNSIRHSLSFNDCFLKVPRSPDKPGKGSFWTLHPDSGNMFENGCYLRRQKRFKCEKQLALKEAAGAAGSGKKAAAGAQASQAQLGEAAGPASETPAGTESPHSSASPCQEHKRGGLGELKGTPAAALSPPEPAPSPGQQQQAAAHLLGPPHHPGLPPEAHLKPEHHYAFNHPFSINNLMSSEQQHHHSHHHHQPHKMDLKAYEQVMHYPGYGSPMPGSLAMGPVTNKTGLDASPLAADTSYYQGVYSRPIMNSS
Sequence of Hypoxia-inducible factor 1-alpha (Homo sapiens) (Q16665 whole entry, looked up): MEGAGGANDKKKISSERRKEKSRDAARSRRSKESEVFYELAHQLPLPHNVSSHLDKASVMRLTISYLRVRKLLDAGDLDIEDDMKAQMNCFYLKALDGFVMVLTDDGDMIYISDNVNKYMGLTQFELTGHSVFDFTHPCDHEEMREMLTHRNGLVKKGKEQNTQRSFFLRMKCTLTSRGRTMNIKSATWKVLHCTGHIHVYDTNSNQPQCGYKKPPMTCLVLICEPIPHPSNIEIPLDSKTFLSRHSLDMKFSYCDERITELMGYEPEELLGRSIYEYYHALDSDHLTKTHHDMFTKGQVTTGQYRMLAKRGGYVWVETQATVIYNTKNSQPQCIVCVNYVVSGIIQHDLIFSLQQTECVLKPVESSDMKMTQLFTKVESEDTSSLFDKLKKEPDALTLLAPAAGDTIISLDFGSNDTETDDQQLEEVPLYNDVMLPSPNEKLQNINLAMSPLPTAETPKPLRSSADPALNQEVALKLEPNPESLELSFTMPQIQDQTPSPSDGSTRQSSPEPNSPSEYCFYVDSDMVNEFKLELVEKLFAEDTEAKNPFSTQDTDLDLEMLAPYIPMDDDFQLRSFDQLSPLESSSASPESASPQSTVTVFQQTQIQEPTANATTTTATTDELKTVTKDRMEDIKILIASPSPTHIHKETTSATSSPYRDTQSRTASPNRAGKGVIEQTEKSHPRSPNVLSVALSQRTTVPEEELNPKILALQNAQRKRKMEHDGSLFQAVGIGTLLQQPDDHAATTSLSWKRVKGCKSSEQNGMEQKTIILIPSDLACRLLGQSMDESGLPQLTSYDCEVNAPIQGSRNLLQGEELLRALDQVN
Sequence of Heat shock factor protein 1 (Homo sapiens) (Q00613 whole entry, looked up): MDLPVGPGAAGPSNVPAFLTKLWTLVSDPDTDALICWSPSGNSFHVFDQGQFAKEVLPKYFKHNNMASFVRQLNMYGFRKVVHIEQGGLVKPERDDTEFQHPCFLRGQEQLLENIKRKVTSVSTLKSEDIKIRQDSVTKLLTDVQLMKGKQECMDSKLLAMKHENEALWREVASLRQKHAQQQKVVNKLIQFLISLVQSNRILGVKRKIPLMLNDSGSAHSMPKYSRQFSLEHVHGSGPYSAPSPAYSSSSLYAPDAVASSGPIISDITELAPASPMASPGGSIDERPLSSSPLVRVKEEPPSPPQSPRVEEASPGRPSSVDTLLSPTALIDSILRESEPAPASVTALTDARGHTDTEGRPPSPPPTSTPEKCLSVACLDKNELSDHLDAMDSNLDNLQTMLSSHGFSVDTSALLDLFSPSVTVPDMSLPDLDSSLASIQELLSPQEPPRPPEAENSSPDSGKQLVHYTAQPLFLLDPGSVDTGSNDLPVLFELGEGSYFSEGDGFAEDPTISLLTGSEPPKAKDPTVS

Take `CC(C)=CCCC(C)=CC#N`: the outcome in [1], in [2], in experiment [3], in experiment [5], in experiment [6] and in experiment [7] was inactive. Besides, the result in experiment [8], in experiment [9], in [10], in [11], in experiment [12] and in experiment [13] was inactive. The compound was called inactive in experiment [14], in experiment [15], in [16] and in experiment [17]. Also, the AC50 – broadly, the concentration giving half of the maximal activity seen – in experiment [4] is 172 µM (active).

Turning to `Oc1ccc(-c2ccccc2)c(Cl)c1`, the result in experiment [1], in experiment [2], in experiment [18], in experiment [5], in [6] and in [19] was inactive. Also, the call in [7], in experiment [8], in [10], in experiment [11], in experiment [12] and in [13] was inactive. Also, the result in [15] and in experiment [16] was inactive. Also, the AC50 is 53.9 µM (active) in experiment [3], 9.09 µM (active) in experiment [4] and 52.9 µM (active) in experiment [17].

Turning to `CC(CC(C)C)=NO`, the result in [1], in [2], in [18], in experiment [4], in [5] and in experiment [6] was inactive. In addition, the call in experiment [19], in [7], in experiment [8], in experiment [10], in [11] and in [13] was inactive. For the same compound, the outcome in experiment [14], in experiment [15], in experiment [16] and in experiment [17] was inactive.

For `C=CCOC(=O)c1ccc(C(=O)OCC=C)c(C(=O)OCC=C)c1`, the AC50 in experiment [1] was 140 µM (active); in experiment [4], 22.8 µM (active). Also, the outcome in experiment [2], in experiment [18], in experiment [5], in experiment [6], in experiment [7] and in [8] was inactive. Further, the compound was classed as inactive in experiment [10], in experiment [11], in experiment [12], in [13], in [14] and in experiment [15]. Moreover, the result in experiment [16] and in [17] was inactive.

`CC1CC(=O)CC(C)(C)C1` (configuration not stated): the outcome in experiment [1], in experiment [2], in experiment [3], in experiment [18], in [4] and in experiment [5] was inactive. The compound was classed as inactive in experiment [6], in [19], in experiment [7], in [8], in [10] and in [12]. Moreover, the result in [13], in experiment [15], in experiment [16] and in [17] was inactive.
